High-throughput results: PubChem BioAssay, National Center for Advancing Translational Sciences (NCATS)
The list is not random: actives were taken first. Their share in the collection is about 12%.
JMJD2A Tudor – JMJD2A Tudor domain (human) inhibition; O75164; AlphaScreen JMJD2A-Tudor / H3K4me3 peptide binding; Potency, µM (highest dose often 114 µM), for inactives: at the top dose activity change, negative = inhibition, usual class: inhibitors; 4.4% of 390,000 active; note: % is set by controls: 0 for no effect and ±100 for the full control effect; nearly all actives have a fitted effect of over 50% in size
BAZ2B inh – BAZ2B (human) inhibition; Q9UIF8; AlphaScreen BAZ2B-H3K14Ac peptide displacement; Potency, µM (doses to about 114 µM), for the others: at the top dose activity change, negative = inhibition, hits mostly inhibitors; 4.4% of 360,000 active; note: % is set by controls: 0 for no effect and ±100 for the full control effect; nearly all actives have a fitted effect of over 60% in size
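AlphaScreen displacement: compounds (up to 110uM) incubated 30 min at room temperature with a preformed 50 nM BAZ2B/50 nM biotinylated H3K14Ac peptide complex in PBS pH 7.4 with Tween-20. Donor and acceptor beads at 10 ug/mL final added, 20 min light-protected before reading.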
Sfp inh – blocks B. subtilis Sfp PPTase activity | AID 1490 | 3.5% of 310,000 active | Biochemical Sfp PPTase activity, qHTS | Potency, µM, inactives show largest response in the series, negative = inhibition, hits mostly inhibitors;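 note: the enzyme is Sfp with the accession as filed and its product quenches rhodamine fluorescence; 0% = enzyme reaction without inhibitor and -100% = no enzyme wells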
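After 15 min at room temperature with compound, 15 nM Sfp received 5 uM rhodamine-CoA plus 12.5 uM BHQ-2-ybbR (50 mM Hepes pH 7.6, 10 mM MgCl2). Rate came from the fluorescence difference over 30 min, ex 525/em 598 nm.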
PLK1 PBD inh – PLK1 (human) polo-box domain binding inhibition. Plk1 PBD binding of FITC phosphopeptide, fluorescence polarization. 2.8% of 360,000 active. AID 720504. P53350. Potency, µM, for inactives: max response, negative = inhibition, actives largely listed as inhibitors; note: series mostly up to about 57 µM; % is set by controls: 0 for no effect and ±100 for the full control effect; nearly all actives have a fitted effect of over 65% in size
HP1b chromo inh – inhibitors of HP1-beta chromodomain binding to methylated histone tails; AlphaScreen HP1-beta / biotin-H3K9me3 peptide binding; Potency, µM (doses to about 114 µM), inactives show top-dose activity change, negative = inhibition, most hits filed as inhibitors; 0.56% of 390,000 active; note: nearly all actives have a fitted effect of over 70% in size
Target sequence (P83916 whole entry, looked up): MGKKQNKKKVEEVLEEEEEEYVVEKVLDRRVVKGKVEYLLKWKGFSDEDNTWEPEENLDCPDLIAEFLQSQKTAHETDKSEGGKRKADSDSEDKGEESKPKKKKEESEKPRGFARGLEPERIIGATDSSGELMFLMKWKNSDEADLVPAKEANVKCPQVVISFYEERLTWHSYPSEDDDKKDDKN
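Compound inhibition of the preformed complex between 50 nM HP1-beta and 50 nM biotinylated H3K9me3 peptide was read by AlphaScreen. Buffer was PBS pH 7.4 with 0.01% Tween-20. Incubations ran 30 min at room temperature, with 10 ug/mL donor/acceptor beads.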
G9a block – blocks human histone lysine methyltransferase G9a | Q96KQ7 | G9a H3K9 monomethylation, AlphaScreen, 2 h | Potency, µM (top dose mostly 102 µM), inactives show top-dose activity, negative = inhibition, most hits filed as inhibitors | 8.8% of 350,000 active; note: % is set by controls: 0 for no effect and ±100 for the full control effect; nearly all actives have a fitted effect of over 75% in size
Target sequence (Q96KQ7 913-1193 limits assumed): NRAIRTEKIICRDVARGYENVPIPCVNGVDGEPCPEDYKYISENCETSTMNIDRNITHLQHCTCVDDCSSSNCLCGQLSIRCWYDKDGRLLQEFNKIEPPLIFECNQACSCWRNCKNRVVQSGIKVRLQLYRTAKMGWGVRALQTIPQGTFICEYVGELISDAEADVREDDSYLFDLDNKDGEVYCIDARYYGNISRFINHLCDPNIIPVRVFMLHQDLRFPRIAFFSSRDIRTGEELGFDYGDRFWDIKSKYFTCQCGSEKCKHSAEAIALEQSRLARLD
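G9a (20 nM) preincubated 15 min RT with compounds, then 500 nM biotinylated H3K9 peptide and 20 uM SAM added; 2 h RT reaction. Monomethyl-H3K9 product detected by AlphaScreen with anti-H3K9me1 antibody, streptavidin donor and anti-rabbit IgG acceptor beads.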
Active calls of the source: *; ? = inconclusive; / = no result given; ! = not active in a repeat; [ ] = dose if it differs, or a comment. Calls come from the whole dose curve; as a rule, active = well fitted curve in the direction sought with a large enough effect; inconclusive = small, poorly fitted or top-dose-only effect, or another doubt; inactive = no such curve, though single readings can be large; an effect the other way counts as inactive or inconclusive. Potency is the fitted concentration of half-maximal effect.

SMILES	JMJD2A Tudor	BAZ2B inh	Sfp inh	PLK1 PBD inh	HP1b chromo inh	G9a block
O=C(NCc1ccc2c(c1)OCO2)c1nc(S(=O)(=O)Cc2ccccc2)ncc1Cl	-23.6%	-24.7%	?	?	9.3%[57 µM]	50.1µM*
Oc1ccccc1C(=S)N1CCN(C(=S)c2ccccc2O)CC1	-32.6%	6.0%	28.2µM*	23.8µM*	?	3.55µM*
COc1ccccc1NC(=O)c1cc(S(=O)(=O)N2CCOCC2)ccc1Cl	6.3%	-4.2%	13.9%	5.8%	33.0%	4.0%[59 µM]
O=S(=O)(c1ccccc1)N1CCC2(CCCN(Cc3ccncc3)C2)CC1	/	/	18.4%	/	/	-25.0%[12.7 µM]
CC(C)N1C(=O)S/C(=C/c2ccc3c(c2)n(C)c(=O)n3C)C1=O	-21.8%	11.6%	12.0%	-2.3%	5.8%	6.4%[59 µM]
CC(=O)Nc1ccc(CC(=O)Nc2ccc3c(c2)OC2(CCCC2)O3)cc1	/	/	/	-8.9%	/	/
O=C(N/N=C/c1cc(Br)c(Br)o1)c1ccc2c(c1)OCCO2	39.8µM*	44.7µM*	4.47µM*	-10.2%	?	/
CC1CCc2noc(NC(=O)c3ccccc3[N+](=O)[O-])c2C1 (stereo not given)	?	?	/	/	-13.8%	15.8µM*
O=C1C(c2ccc(F)cc2)N(Cc2ccccc2Cl)C(=O)CN1C1CCCCC1 (stereo not given)	-18.0%	5.0%	/	/	-4.5%	4.7%[59 µM]
Cc1cccc(C(=O)N2CCc3cc(CNS(=O)(=O)c4ccc(Cl)s4)ccc32)c1	0.0%	4.4%	/	/	29.6%[57 µM]	5.2%[59 µM]
CCN(CC)c1ccc(S(=O)(=O)N2CCOCC2)cc1NC(=O)Nc1ccccc1	-10.3%	/	/	?	1.1%	/
COC(=O)c1ccc(NC(=O)CN2CCOCC2)cc1	-14.8%	20.9%	12.9%	-1.8%	10.7%	8.1%[59 µM]
O=C1C2CC=C(Cl)CC2C(=O)N1CCCCCCN1C(=O)C2CC=C(Cl)CC2C1=O (stereo not given)	44.7µM*	44.7µM*	0.5%	?	?	11.2µM*
COCCSc1ccccc1C(=O)Nc1cc([N+](=O)[O-])ccc1OC	-14.5%	-16.8%	17.2%	-11.5%	18.0%	39.8µM*
O=C1NC(=NCc2ccccc2)S/C1=C/c1ccc(O)cc1	-20.9%	?	25.1µM*	1.1%	-12.6%	-31.2%[59 µM]
COC(=O)c1cc(NC(=O)CC2C(=O)OCCN2Cc2ccccc2)cc(C(=O)OC)c1 (stereo not given)	-13.4%	-18.3%	/	/	23.4%	-37.5%[59 µM]
O=C(Nc1ccc(F)cc1F)c1cc(-c2ccc3c(c2)OCO3)on1	-9.1%	8.0%	-7.2%	-2.5%	30.0%	-1.6%
COC(=O)N1[C@H]2CC[C@@]3(C)CC(=O)C[C@]1(C)C3c1ccccc12	/	/	-4.5%	/	/	/
O=C1Cc2c([nH]c3ccc(Br)cc23)-c2ccccc2N1	-11.8%	/	-27.5%	-5.4%	31.6%	39.8µM*
Cc1ccccc1-n1c(-c2cccnc2)n[nH]c1=S	11.2µM*	-4.3%	7.0%	-0.8%	38.2%	5.01µM*
O=C(COC(=O)CCc1nc2ccccc2s1)Nc1ncc(Cl)cc1Cl	-22.6%	?	1.7%	-10.5%	20.6%	44.7µM*
CCCNc1nc(NCc2ccccc2OC)c2cnn(C)c2n1	?	?	/	/	30.1%	-27.0%[12.7 µM]
COc1ccc(-c2cn[nH]c2-c2ccc(OCc3ccc([N+](=O)[O-])cc3)cc2O)cc1OC	?	-28.4%	32.2%	-3.7%	5.4%	11.2%[12.7 µM]
O=S(=O)(NC(=S)c1ccccc1)c1ccc(Cl)cc1	-32.4%	-24.9%	-18.5%	15µM*	-29.7%	?
CCOc1ccc(CCNC(=O)c2cccc(-n3c(C)nc4cccnc43)c2C)cc1	0.0%	-1.2%	/	/	43.8%	2.9%[59 µM]
SMILES	JMJD2A Tudor	BAZ2B inh	Sfp inh	PLK1 PBD inh	HP1b chromo inh	G9a block
COc1ccc2nc(C)cc(Sc3nc4ccccc4s3)c2c1	79.4µM*	19.1%	?	23.8µM*	34.4%	14.1µM*
O=C1NC(=O)/C(=C\c2ccc(Sc3ccc(Cl)cc3)o2)N1	-35.7%	-33.4%	-14.0%	?	4.4%	-39.9%[59 µM]
O=C(c1ccccc1)C1C(=O)c2ccccc2C1=O	-23.6%	-35.0%	20.6%	-16.5%	32.4%	-12.6%[2.33 µM]
CC(C)(C)OC(=O)N1CCC(c2c(C(=O)N3CCC(c4ccccc4)C3)cnn2-c2ccc(Cl)cc2)CC1 (stereo not given)	-21.7%	-5.5%[57.1 µM]	/	/	21.0%	-32.7%[59 µM]
O=C(O)CC1(CC(=O)Nc2cc3ccccc3cn2)CCCCC1	-4.6%	-29.1%	12.3%	-1.4%	31.1%	89.1µM*
Cc1ccc(NC(=S)NC(=O)/C=C/c2ccco2)c(O)c1	?	?	?	-27.3%	-32.2%	?
O=C1c2ccccc2C(c2nnnn2-c2ccc3c(c2)OCCO3)N1CCc1ccccc1F (stereo not given)	/	/	/	-5.0%	/	/
CC(NC(=O)CC1Sc2ccccc2NC1=O)c1ccccc1 (stereo not given)	-2.1%	23.1%	7.1%	-11.2%	56.1%	-5.7%
Cc1ccc(S(=O)(=O)NC2CCCCCCC2)cc1	-2.1%	-3.4%	1.2%	-13.1%	42.4%	/
Cc1cccc(NC2=NC3(CCCCC3)N=C(N)N2)c1	-10.3%	/	/	-2.6%	14.0%	/
COCCCn1c(=S)[nH]c2sc3c(c2c1=O)CCCC3	?	-3.5%	-23.7%	?	1.8%	8.91µM*
Cc1cccc(C)c1NC(=S)Nc1ccc(F)cc1	-10.4%	-22.1%	17.6%	-2.4%	23.3%	0.0%
CCCCOc1ccc(CSC(CC(=O)O)C(=O)O)cc1 (stereo not given)	-13.2%	9.7%	1.7%	-4.3%	40.4%	?
COc1ccccc1N(CC(=O)Nc1ccc2c(c1)OCO2)S(=O)(=O)c1ccccc1	?	56.2µM*	-5.3%	-7.0%	-3.5%	28.2µM*
CCNc1nc(NCC)nc(N(CC)C(N)=S)n1	-10.4%	-24.0%	-29.7%	?	-3.9%	1.78µM*
CC(C)OCCCN1CN(S(=O)(=O)c2cccs2)c2nc3ccccc3nc21	2.1%	-24.5%	-4.6%	3.8%	47.2%	20µM*
Cc1ccc(Cl)cc1NC(=O)CSc1nc2c(c(=O)[nH]1)CN(Cc1ccccc1)CC2	-1.0%	-3.7%	/	/	40.4%	-42.3%[59 µM]
CCN(CC)c1ccc(S(=O)(=O)N2CCOCC2)cc1NC(=O)CN1CCN(Cc2ccccc2)CC1	17.8µM*	22.4µM*	79.4µM*	-1.4%	?	?
COc1ccc(C2CC(=O)Oc3c(C(CCN4CCCC(C)C4)c4ccc(N(C)C)cc4)c(OC)cc(OC)c32)cc1 (stereo not given)	14.1µM*	14.1µM*	89.1µM*!	-3.4%	14.1µM*	-119.9%[59 µM]
